# According to the OligoGym collection:
# Experiments:
# Test in all cases: pooled miR-30 sensor sort-seq; sequence = guide strand
# Conditions in all cases: shRNA
# STYK1 = biological target: STYK1
# STYX = biological target: STYX
# STX17 = biological target: STX17
# SULT1A2 = biological target: SULT1A2
# SYT2 = biological target: SYT2
# TAF4 = biological target: TAF4
# TARBP2 = biological target: TARBP2
# TAF5 = biological target: TAF5
# Note: reference of the scale not given here.
sequence,measurement,setting,value
ATAGTCATCACATCCCGCCGAC,sensor-assay potency score (higher = more potent),STYK1,-0.512
TTCTTTCTTGAACATAAGCAAA,sensor-assay potency score (higher = more potent),STYX,-1.59
TTTCTGTAGTACAGGTAGCTTG,sensor-assay potency score (higher = more potent),STYX,-1
TTCATCATTAAATTGCTTCTTA,sensor-assay potency score (higher = more potent),STX17,0.611
TTCTACACATCTCAAGTCCTTA,sensor-assay potency score (higher = more potent),STX17,0.0253
AATGCTGTCAATCTTCTCCTGC,sensor-assay potency score (higher = more potent),STX17,0.00387
TTCTTCATCATTAAATTGCTTC,sensor-assay potency score (higher = more potent),STX17,0.0874
TTGCTTCAATATTTTGTCGTAT,sensor-assay potency score (higher = more potent),STYX,-0.787
TCAAACTCTGAGAACTAGCTTC,sensor-assay potency score (higher = more potent),STX17,0.0575
TTGAGAATAACACTCTTGGGCT,sensor-assay potency score (higher = more potent),STYK1,-0.459
TAGAAATTCACACTCTATGATG,sensor-assay potency score (higher = more potent),STYX,-0.976
ATAGTAACCAACAAAGTTGGGA,sensor-assay potency score (higher = more potent),STYK1,0.0523
TATTCCTTCATTTCATTCCAAA,sensor-assay potency score (higher = more potent),STYK1,-1.26
TTGCTTTTCATAGCAGATGAAT,sensor-assay potency score (higher = more potent),STYX,-1.47
TCTTGCACGTGCTGGTACCAGG,sensor-assay potency score (higher = more potent),SULT1A2,-1.6
TCTCATTGAATAACTTCTCCTT,sensor-assay potency score (higher = more potent),SYT2,-0.0548
TAACTGTTCTGGATCTTCTTGT,sensor-assay potency score (higher = more potent),TAF4,0.732
TTTCGAAGACCATCCAGGCGGG,sensor-assay potency score (higher = more potent),TARBP2,-0.916
TTACCTATTTCTAATATTCTTC,sensor-assay potency score (higher = more potent),TAF4,-0.515
TATCTGAATCTTTCAACTCAGG,sensor-assay potency score (higher = more potent),TAF5,-1.06
TGAATTTCGTAGAGAATCCCAG,sensor-assay potency score (higher = more potent),TARBP2,-0.515
TCCTGCAGAAGGCTGATCGGGG,sensor-assay potency score (higher = more potent),TARBP2,-1.33
TTTCTGCACCACCAGCTCCTGC,sensor-assay potency score (higher = more potent),TARBP2,-1.56
TACATCTGGATGTAATTCCGTT,sensor-assay potency score (higher = more potent),TAF4,-0.473
TTAACTGTTCTGGATCTTCTTG,sensor-assay potency score (higher = more potent),TAF4,-0.704
TATTCTGGTCCCATACTCCTGC,sensor-assay potency score (higher = more potent),TARBP2,0.18
TAATACTCGTAGGTCATCCTGG,sensor-assay potency score (higher = more potent),TAF5,0.422
TATCTGTTGCTTACTACGCGGC,sensor-assay potency score (higher = more potent),TAF5,-0.346
TATTTTTCTGTGCAGCAGCTGC,sensor-assay potency score (higher = more potent),TAF4,-0.881
TCGTACACAGGCGTCTTCCCTA,sensor-assay potency score (higher = more potent),TARBP2,-0.68
TAAGTGAACAGACTGTATCAGT,sensor-assay potency score (higher = more potent),TAF5,-0.556
TTAAGTTCTCGGTATAACCTGC,sensor-assay potency score (higher = more potent),TAF4,0.0759
TTGATTGTAGACTAGCTCCAAG,sensor-assay potency score (higher = more potent),TAF5,-0.676
TAAGACTAGATAATACTCGTAG,sensor-assay potency score (higher = more potent),TAF5,0.809
TTATCTTATCCAACTTATCTGA,sensor-assay potency score (higher = more potent),TAF5,-0.244
TTGTTTGACACTACGAAGCTTT,sensor-assay potency score (higher = more potent),TAF5,0.143
